Data on 8 compounds can be found in PubChem BioAssay (NCI).

The assay in a line: NCI Yeast Anticancer Drug Screen. Data for the wt1 strain (AID 149).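 Note: 0% = growth of vehicle-treated wt1 cultures.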 The conditions noted are these: S. cerevisiae wt1 strain (SPY 50644) growth inhibition, active compounds read high. As to the method: Growth inhibition of yeast strains with defined genetic alterations is measured as a screen for potential anti-cancer activity. Selected strains with alterations in DNA damage repair or cell cycle control were exposed to compounds and growth inhibition was measured relative to vehicle treated controls. The strain used in this assay is wt1

About 79,000 compounds went through this panel and 15% of them were active in at least one assay; those are over-represented in the sample as a whole. Active and inactive are the calls of the source. Cut-off read from the data, not from the text of the source: active = growth inhibition above about 70%; inactive = the rest.

For `Oc1c(Br)cc(Br)cc1C1CCCCC1`, the growth inhibition reads like this: (at 1.2 µM) -21% (inactive); (at 3.7 µM) -12% (inactive); (at 11.0 µM) -6% (inactive); (at 33.0 µM) 97% (active); (at 100.0 µM) 98% (active).

As for `N/C(=N\OC(=O)NC(Cl)=C(Cl)Cl)c1cc(C(F)(F)F)cc(C(F)(F)F)c1`, the growth inhibition was 16% (inactive) (at 1.2 µM); -13% (inactive) (at 3.7 µM); -19% (inactive) (at 11.0 µM); 40% (inactive) (at 33.0 µM); 97% (active) (at 100.0 µM).

As for `Cn1c(=O)c2ccccc2c2ccccc21`, the growth inhibition is -5% (inactive) (at 1.2 µM); -8% (inactive) (at 3.7 µM); -10% (inactive) (at 11.0 µM); 11% (inactive) (at 33.0 µM); 21% (inactive) (at 100.0 µM).

As for `O=C1C=CC(=O)N1c1ccc2c(c1)Cc1cc(NC(=O)C(F)(F)F)ccc1-2`, the growth inhibition was 6% (inactive) (at 1.2 µM); 15% (inactive) (at 3.7 µM); 27% (inactive) (at 11.0 µM); 39% (inactive) (at 33.0 µM); 60% (inactive) (at 100.0 µM).

For the compound `CCOC(=O)c1cc([N+](=O)[O-])cc([N+](=O)[O-])c1Sc1ncnc2nc[nH]c12`, the growth inhibition (at 1.2 µM) was -29% (inactive); the growth inhibition (at 3.7 µM) is -44% (inactive); the growth inhibition (at 11.0 µM) was -32% (inactive); the growth inhibition (at 33.0 µM) was 50% (inactive); the growth inhibition (at 100.0 µM) is 97% (active).

In the case of `CC(=O)Oc1ccc2c(c1)Cc1cc(N=C3C=CC(=O)O3)ccc1-2`, the growth inhibition runs as follows: (at 1.2 µM) 2% (inactive); (at 3.7 µM) 24% (inactive); (at 11.0 µM) 96% (active); (at 33.0 µM) 99% (active); (at 100.0 µM) 96% (active).

For the compound `CN(C)c1ccc(C(C#N)=C(C#N)C#N)cc1`, the growth inhibition is, setting by setting: (at 1.2 µM) -6% (inactive); (at 3.7 µM) -5% (inactive); (at 11.0 µM) -6% (inactive); (at 33.0 µM) -4% (inactive); (at 100.0 µM) 12% (inactive).

For the compound `O=C(O)C1OC1(c1cccc(Cl)c1)c1ccccc1Cl` (stereo not given), the growth inhibition (at 1.2 µM) was -18% (inactive); the growth inhibition (at 3.7 µM) is -15% (inactive); the growth inhibition (at 11.0 µM) is -15% (inactive); the growth inhibition (at 33.0 µM) was 41% (inactive); the growth inhibition (at 100.0 µM) was 93% (active).
